{"source": "paper PMC4336329", "about": "(PLoS ONE, 2015)", "note": "Out of some 310,000 compounds screened, about 14,000 (4.5%) showed an effect of 50% or more. The effect is printed as a negative number. The entries come from a sample that favours strong results as a whole.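 Further: peak tail current of the secondary pulse compared with the same well before compound.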"}
{"molecular_target": "human ether-à-go-go-related gene (hERG) potassium channel (human, UniProt Q12809)", "sequence (Q12809 whole entry, looked up)": "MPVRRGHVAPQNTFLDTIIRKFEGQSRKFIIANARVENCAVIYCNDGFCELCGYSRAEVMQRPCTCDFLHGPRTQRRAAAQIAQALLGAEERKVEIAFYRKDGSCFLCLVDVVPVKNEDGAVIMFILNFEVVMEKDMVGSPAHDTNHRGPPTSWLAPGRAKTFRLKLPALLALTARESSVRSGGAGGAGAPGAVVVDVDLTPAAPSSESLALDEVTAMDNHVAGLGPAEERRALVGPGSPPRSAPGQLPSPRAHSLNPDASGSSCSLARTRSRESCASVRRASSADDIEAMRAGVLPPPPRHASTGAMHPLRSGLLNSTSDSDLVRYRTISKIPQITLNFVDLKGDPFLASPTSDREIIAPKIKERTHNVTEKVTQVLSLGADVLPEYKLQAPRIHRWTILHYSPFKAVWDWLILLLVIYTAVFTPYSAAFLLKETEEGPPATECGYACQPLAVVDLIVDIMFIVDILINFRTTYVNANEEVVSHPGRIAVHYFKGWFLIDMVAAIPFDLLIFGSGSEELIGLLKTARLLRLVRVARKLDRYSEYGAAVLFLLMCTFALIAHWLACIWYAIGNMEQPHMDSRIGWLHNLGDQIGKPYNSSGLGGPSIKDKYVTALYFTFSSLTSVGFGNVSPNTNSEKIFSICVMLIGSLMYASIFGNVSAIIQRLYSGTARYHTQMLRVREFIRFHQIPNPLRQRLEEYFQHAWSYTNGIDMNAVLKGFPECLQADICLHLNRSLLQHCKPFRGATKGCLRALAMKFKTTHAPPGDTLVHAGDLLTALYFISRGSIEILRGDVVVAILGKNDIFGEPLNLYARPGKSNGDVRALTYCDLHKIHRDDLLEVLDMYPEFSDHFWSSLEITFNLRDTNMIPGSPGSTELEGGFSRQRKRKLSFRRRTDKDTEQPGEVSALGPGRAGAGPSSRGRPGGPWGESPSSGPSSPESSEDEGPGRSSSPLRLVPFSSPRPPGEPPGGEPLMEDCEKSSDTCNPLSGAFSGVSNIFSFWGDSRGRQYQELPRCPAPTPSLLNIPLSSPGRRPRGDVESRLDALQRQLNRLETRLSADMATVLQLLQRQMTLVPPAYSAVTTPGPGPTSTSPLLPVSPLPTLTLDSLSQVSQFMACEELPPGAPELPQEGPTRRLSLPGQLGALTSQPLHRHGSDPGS", "assay": "primary screen, population patch clamp on CHO cells stably expressing hERG; higher = less effect of the substance", "units": {"hERG current change (%, negative = inhibition) at 10uM": "%"}}
{"smiles": "CC(C)(C)NC(=O)[C@@H]1C[C@@H]2CCCC[C@@H]2CN1C[C@@H](O)[C@H](Cc1ccccc1)NC(=O)[C@H](CC(N)=O)NC(=O)c1ccc2ccccc2n1", "hERG current change (%, negative = inhibition) at 10uM": -9.59}
{"smiles": "CC1CCN(c2c(NCC3CCC(C(=O)N4CCCC(C)C4)CC3)c(=O)c2=O)CC1", "note": "(stereo not drawn)", "hERG current change (%, negative = inhibition) at 10uM": 2.75}
{"smiles": "Cc1ccccc1OCC(O)CN1CCN(CC(O)COc2ccccc2C)C(C)C1.O=C(O)C(=O)O", "note": "(stereo not drawn)", "hERG current change (%, negative = inhibition) at 10uM": -70.8}
{"smiles": "N#CCC(=O)N1CCn2c1nc1ccccc12", "hERG current change (%, negative = inhibition) at 10uM": 17.2}
{"smiles": "CCC(=O)N1CCN(c2nc(-c3ccc(Cl)cc3)cs2)CC1", "hERG current change (%, negative = inhibition) at 10uM": -25}
{"smiles": "CN1CCc2nc(NC(=O)COc3ccc4ccccc4c3)sc2C1", "hERG current change (%, negative = inhibition) at 10uM": -56.2}
{"smiles": "CC(Oc1ccc(-c2ccccc2)c(F)c1)c1ccn(S(=O)(=O)c2ccc(Br)cc2)n1", "note": "(stereo not drawn)", "hERG current change (%, negative = inhibition) at 10uM": 7.43}
{"smiles": "CCOc1ccc(NC(=S)NCCCN2CCN(c3ccc(OC)cc3)CC2)cc1", "hERG current change (%, negative = inhibition) at 10uM": -70.7}
{"smiles": "CC(=O)c1cccc(OCC(O)CN2CCN(S(=O)(=O)c3c(F)cccc3F)CC2)c1.O=C(O)C(=O)O", "note": "(stereo not drawn)", "hERG current change (%, negative = inhibition) at 10uM": -31}
{"smiles": "COc1ccc(-c2cc(C(F)(F)F)nc(SCC(=O)N(C)Cc3cnn(C)c3C)n2)cc1OC", "hERG current change (%, negative = inhibition) at 10uM": -42.4}
{"smiles": "CCCC1=NN(c2ccc([N+](=O)[O-])cc2)C(=O)/C1=C\\N(C)C", "hERG current change (%, negative = inhibition) at 10uM": -7.95}
{"smiles": "CN1C(=O)N(C)C(=O)C(CCc2ccncc2)(CCc2ccncc2)C1=O", "hERG current change (%, negative = inhibition) at 10uM": -51.2}
{"smiles": "CN(CC(=O)Nc1ccccc1C(=O)N1CCCC1)S(=O)(=O)c1ccc(Cl)cc1", "hERG current change (%, negative = inhibition) at 10uM": -22.8}
{"smiles": "CCn1c(SCC(=O)Nc2c(C)n(C)n(-c3ccccc3)c2=O)nc2c1c(=O)n(C)c(=O)n2C", "hERG current change (%, negative = inhibition) at 10uM": 18.2}
{"smiles": "CCOC(=O)c1cccc(NC(=O)c2cc3ccccc3o2)c1", "hERG current change (%, negative = inhibition) at 10uM": 1.39}
{"smiles": "Cc1cccc(NC(=O)CS(=O)(=O)Cc2ccccc2)n1", "hERG current change (%, negative = inhibition) at 10uM": 2.58}
{"smiles": "CCOc1ccc(-c2c(C(=O)N/N=C/c3cccnc3)nnn2-c2nonc2N)cc1", "hERG current change (%, negative = inhibition) at 10uM": 9.94}
{"smiles": "Cc1ccc(S(=O)(=O)[N-]c2nc3ccccc3nc2-n2cc[n+](Cc3ccccc3)c2)cc1", "hERG current change (%, negative = inhibition) at 10uM": 11}
{"smiles": "C=CCn1c(SCC(=O)c2ccc(NS(=O)(=O)c3ccccc3)cc2)nnc1-c1cccs1", "hERG current change (%, negative = inhibition) at 10uM": -19.5}
{"smiles": "Cc1ccc(C)c(C(=O)CC2(O)C(=O)N(C)c3ccccc32)c1", "note": "(stereo not drawn)", "hERG current change (%, negative = inhibition) at 10uM": 8.85}
{"smiles": "Cc1ccc(C2=NN(S(=O)(=O)c3ccccc3)C(c3ccco3)C2)cc1", "note": "(stereo not drawn)", "hERG current change (%, negative = inhibition) at 10uM": 8.53}
{"smiles": "Cc1ccc(C)c(S(=O)(=O)N2CCCOC2CNC(=O)C(=O)NCCCN2CCOCC2)c1", "note": "(stereo not drawn)", "hERG current change (%, negative = inhibition) at 10uM": 0.752}
{"smiles": "Clc1cccc(CSc2nnc(-c3ccccn3)n2Cc2ccco2)c1", "hERG current change (%, negative = inhibition) at 10uM": -35.7}
{"smiles": "COC(=O)c1ccc(C2Nc3ccc(/C(C)=N/NC(=O)C(OC)c4ccccc4)cc3C3C=CCC32)cc1", "note": "(stereo not drawn)", "hERG current change (%, negative = inhibition) at 10uM": -76.2}
{"smiles": "COc1ccc(C2N=C(N)N=C(N)N2c2ccccc2OC)cc1OC.Cl", "note": "(stereo not drawn)", "hERG current change (%, negative = inhibition) at 10uM": -11.7}
{"smiles": "O=C(/C=C/c1cccs1)Nc1sc2c(c1C(=O)O)CCCC2", "hERG current change (%, negative = inhibition) at 10uM": 28.5}
{"smiles": "Nc1nc(SCC(=O)NCCN2CCOCC2)nc2sc3c(c12)CCC3", "hERG current change (%, negative = inhibition) at 10uM": -65.9}
{"smiles": "Cc1ccc(S(=O)(=O)N2CCOCC2)cc1C(=O)OCC(=O)c1ccc(Br)cc1", "hERG current change (%, negative = inhibition) at 10uM": 14.7}
{"smiles": "O=C(COC(=O)c1ccc(Cl)c(S(=O)(=O)N2CCCCC2)c1)NCC1CCCO1", "note": "(stereo not drawn)", "hERG current change (%, negative = inhibition) at 10uM": -14.1}
{"smiles": "CC1CCN(Cc2c(C(=O)N/N=C/c3ccc(C(C)C)cc3)nnn2-c2nonc2N)CC1", "hERG current change (%, negative = inhibition) at 10uM": 20.2}
{"smiles": "CCOP(=O)(OCC)c1nc(-c2cccc3ccccc23)oc1NCc1ccccc1", "hERG current change (%, negative = inhibition) at 10uM": 10.2}
{"smiles": "COc1ccc(S(=O)(=O)N2CCOCC2)cc1NC(=O)COc1ccccc1OC", "hERG current change (%, negative = inhibition) at 10uM": 22.3}
{"smiles": "CC(NC(=O)c1cc(S(=O)(=O)N2CCOCC2)ccc1F)c1ccc(-n2ccnc2)cc1", "note": "(stereo not drawn)", "hERG current change (%, negative = inhibition) at 10uM": -72.2}
